Source: PubChem BioAssay
VACV Venus inh – qHTS for Stage-Specific Inhibitors of Vaccinia Orthopoxvirus: Venus Reporter Primary qHTS | Vaccinia virus Venus reporter expression, fluorescence | Potency, µM (titrated, usually from 36.5 µM), for inactives: at the top dose activity change, negative = inhibition, hits mostly inhibitors | 330,000 compounds, 0.46% hits; calls by dose curve; tested in A549 cells; further: potency means the concentration at half of the fitted maximal effect; nearly all actives have a fitted effect of over 30% in size
Vaccinia mCherry – qHTS for Stage-Specific Inhibitors of Vaccinia Orthopoxvirus: mCherry Reporter Primary qHTS | Vaccinia virus mCherry reporter infection, fluorescence | AID 720579, 2013 | 310,000 compounds, 0.63% hits | Potency, µM (top dose mostly 36.5 µM), inactives show at the top dose activity change, negative = inhibition, usual class: inhibitors; calls by dose curve; tested in A549 cells; further: potency means the concentration at half of the fitted maximal effect; nearly all actives have a fitted effect of over 35% in size
HCV inhibitor – qHTS Assay for Inhibitors of Hepatitis C Virus (HCV). Huh7.5.1 HCVcc-Cre infection, luciferase reporter, 44 h. Potency, µM (highest dose often 41.8 µM), without a hit: at the top dose activity change, negative = inhibition, usual class: inhibitors. 340,000 compounds, 3.4% hits; active means well fitted inhibition curve with a large enough effect; inconclusive means small, poorly fitted or top-dose-only effect, or another doubt; inactive means no such curve, though single readings can be large or run the other way; further: potency means the concentration at half of the fitted maximal effect
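HCVcc-Cre virus at an moi near 0.5 was added right after compound to cells cultured 4 h from seeding (1,000 cells/well). Luciferase activity was determined 44 h later, 15 min after substrate addition at RT.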
MARV entry inh – qHTS for inhibitors of binding or entry into cells for Marburg Virus | Marburg virus pseudotyped entry inhibition, cell reporter | Potency, µM (top dose mostly 37.8 µM), inactives show top-dose activity change, negative = inhibition, actives largely listed as inhibitors | 300,000 compounds, 1.8% hits; calls by dose curve; tested in HEK293 cells; further: potency means the concentration at half of the fitted maximal effect
LASV entry inh – qHTS for Inhibitors of binding or entry into cells for Lassa Virus | Potency, µM (highest dose often 37.9 µM), for the others: top-dose activity change, negative = inhibition, actives largely listed as inhibitors | AID 540256, 2011 | Lassa virus pseudotype entry inhibition, cell reporter | 300,000 compounds, 1.2% hits; calls by dose curve; tested in HEK293 cells; further: potency means the concentration at half of the fitted maximal effect; nearly all actives have a fitted effect of over 50% in size
HCMV antiviral – qHTS Assay for inhibitors of the human cytomegalovirus (HCMV); HFF cells, HCMV-luciferase reporter, 72 h; stronger effect = lower value; activity change, negative = inhibition, % at 57.5 µM; 410,000 compounds, 4.5% hits; AID 1259415, 2018; in the data active means activity change below about -60%; inconclusive means no clear call, values can overlap the other calls; inactive means above about -39%
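Cell-based, HFFs, 1000 cells/well, 16 h 37C; cpds in DMSO + HCMV-luc, MOI 1 PFU/cell; 72 h 37C; OneGlo luminescence after 5 min RT; norm. to buffer vs Salinomycin 10uM.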
The depositor's hits bear a star; i = inactive; ? = inconclusive; nt = no result shown; + = active, no number; [ ] = remark or other dose. Most compounds without a hit are left out; they make up all but 7.8% or so of the library. On the % scale 0 is the no-effect control and ±100 the full control effect.

SMILES	VACV Venus inh	Vaccinia mCherry	HCV inhibitor	MARV entry inh	LASV entry inh	HCMV antiviral
COC(=O)c1ccc(/C=N/Nc2nc(-c3ccc(C)cc3)cs2)cc1	?	13µM*	22%	?	6%	nt
CC1C=CCC2C(=O)N(c3cccc(C(=O)NCCc4ccccc4)c3)C(=O)C12 (centres undefined)	nt	nt	-4%	nt	nt	-61*
O=C(COc1ccc(F)cc1Cl)Nc1ccc(N2CCOCC2)cc1N1CCOCC1	-12%	-14%	22µM*	?	-23%	-17
CCCNC(=O)c1cc(C2CCCCN2C(=O)c2cc(C(C)(C)C)nn2C)on1 (centres undefined)	-7%	i	nt	nt	nt	?
COc1ccc(Cl)cc1NC(=O)CSc1c2c(nc3ccccc13)CCC2	-14%	-14%	nt	-4%[46.1 µM]	4%[46.1 µM]	-70*
O=C(NC(Cc1c[nH]c2ccccc12)C(=O)Nc1ccc(F)c([N+](=O)[O-])c1)c1cccs1 (centres undefined)	3%	2.5µM*	?	0.79µM*	0.58µM*	-87*
NC1=C(Cl)C(=O)c2ccc(S(N)(=O)=O)cc2C1=O	0.5µM*	?	0.56µM*	2µM*	?	-101*
Cc1[nH]c(N=Nc2ccccc2)nc1N=Nc1ccccc1	-15%	?	13µM*	?	?	-37
O=C1CN(C(=O)c2c(F)cccc2F)C(c2ccccc2)c2cc(Br)ccc2N1 (centres undefined)	nt	nt	-23%	nt	nt	-8
Cc1ncc2c(c1CNC(=O)c1ccc3c(c1)OCO3)CCN(C(=O)c1cccc(-n3cccn3)c1)C2	-2%	-8%	nt	nt	nt	nt
COC(=O)C12CC3=CCC4C(=O)N(c5ccccc5)C(=O)C4C3Cc3ccccc3[C@H]1CNC2=O (some centres undefined)	nt	nt	nt	5%[14.2 µM]	nt	nt
CCS(=O)(=O)N1CCc2cc(OC)c(OC)cc2C1	-6%	-10%	6%	0%	15%	34
COc1ccccc1N1CCN(c2nc(CNC(=O)C3CC34CCCC4)nc3ccccc23)CC1 (centres undefined)	-3%	-15%	nt	nt	nt	nt
C=CCCC1CN(CCCC)S(=O)(=O)c2c(F)cccc2O1 (centres undefined)	-16%	i	-8%	nt	?	?
COC(=O)c1ccccc1NC(=S)NC(NC(=O)COc1ccccc1)C(Cl)(Cl)Cl (centres undefined)	-7%	-18%	0%	?	-6%	-102*
Nn1c(Nc2ccccc2)nc2sc3c(c2c1=O)CCC3	-10%	-13%	13µM*	?	?	-32
Cn1c(=O)n(C)c2cc(CNCc3ccc(F)cc3)ccc21	-10%	-20%	nt	2%[46.1 µM]	3%[46.1 µM]	7
Cc1ccc([C@H]2C[C@]34CNS(=O)(=O)[C@H]3C[C@H]2O4)cc1	nt	nt	nt	nt	nt	23
Cc1ccc(NC(=O)c2ccc(Nc3c([N+](=O)[O-])cc([N+](=O)[O-])cc3[N+](=O)[O-])cc2)cc1	?	-23%	10µM*	10µM*	?	-94*
COc1cccc(CN2c3ccccc3-c3nc(SCC(=O)Nc4cccc(C)c4)ncc3S2(=O)=O)c1	15%	17%	nt	?	-18%[46.1 µM]	-21
COc1ccc(/C=C/C(=O)c2cc(Br)ccc2O)cc1OC	nt	nt	?	nt	nt	-26
COc1ccc(-c2csc(N(CCCN(C)C)C(=O)c3ccc(C(C)(C)C)cc3)n2)cc1	-19%	?	-19%	?	?	-25
N/C(=N\OC(=O)c1ccccc1Cl)c1cccc([N+](=O)[O-])c1	nt	nt	9%	nt	nt	51
CCc1ccc(NC(=O)Cn2c(=O)c3cccn3c3ccccc32)cc1	?	?	2%	nt	-29%[46.1 µM]	-32
CCC1CN(C(=O)Nc2cc(C)ccc2OC)c2cc(Cl)ccc2O1 (centres undefined)	-4%	5%	nt	nt	0%[46.1 µM]	-61*
SMILES	VACV Venus inh	Vaccinia mCherry	HCV inhibitor	MARV entry inh	LASV entry inh	HCMV antiviral
CCOc1c(OC(C)=O)ccc(/C=C/c2ccc3cccc(OC(C)=O)c3n2)c1[N+](=O)[O-]	nt	nt	8.9µM*	10%	?	26
Cc1nc2scc(-c3ccc(C(C)C)cc3)c2c(=O)n1N	-12%	-12%	-18%	?	12%	-62*
COc1ccc(CNc2cc(-c3ccccc3CN(C)C)ncn2)c(OC)c1	-3%	-13%	nt	nt	nt	nt
Cc1ccc(-c2nc(C(=O)NCC3CCCO3)cc3c2[nH]c2ccccc23)cc1 (centres undefined)	-26%	?	?	nt	nt	-95*
CC(C)c1ccc2c(c1)-c1ccccc1S(=O)(=O)N2CC(=O)N1CCCCC1	-2%	-6%	nt	?	4%[46.1 µM]	24
Cc1cc(C(=O)CSc2nnc(-c3cccs3)o2)c(C)n1-c1ccccc1	nt	nt	8.9µM*	?	-18%	-23
CCc1ccc(CC2S/C(=C(\C#N)C(C)=O)NC2=O)cc1 (centres undefined)	nt	nt	2%	?	5.8µM*	-90*
CCc1ccc(NCc2cc3ccc(OC)cc3n(CC(=O)Nc3cccc(Cl)c3C)c2=O)cc1	-1%	-11%	nt	nt	2%[46.1 µM]	9
Nc1ncnc2c1c(-c1ccc(Oc3ccccc3)cc1)cn2C1CCCC1	?	-10%	?	?	?	-64*
Cc1ccc(NC(=O)COc2ccccc2C(=O)Nc2ccccc2)cc1Cl	-9%	-14%	-9%	-1%	14%	19
COc1ccc(N(CCCN2C(=O)c3cccc4cccc(c34)C2=O)C(=O)c2cccs2)cc1	nt	nt	?	2%	0%	-21
NC(=O)c1cc(N)ccc1N1CCCC1	31%	13%	28%	5%	-7%	44
CCCS(=O)(=O)NC(=O)C1(C)CCCN(C(=O)c2c(-c3ccccc3)noc2C)C1 (centres undefined)	-4%	0%	nt	nt	nt	-63*
CCOc1ccc(NC(=O)Cn2cnc3sc(C)c(S(=O)(=O)N4CCN(c5ccccc5OC)CC4)c3c2=O)cc1	-3%	18%	nt	?	-22%[46.1 µM]	-1
Cc1ccc(S(=O)(=O)N(C)c2ccc(C(=O)Nc3cccc(C)n3)cc2)cc1	-18%	-17%	?	?	-14%	-77*
CCN(c1ccc(OC)cc1)S(=O)(=O)c1c(C(=O)N2CCCCCC2)c(C)n(C)c1C	-5%	2%	nt	nt	-16%[46.1 µM]	-29
